# Measured values as given in PMC7862700, “An all-to-all approach to the identification of sequence-specific readers for epigenetic DNA modifications on cytosine”.
# Tests used:
# Assay in all cases: DAPPL (digital affinity profiling via proximity ligation, sequencing); 10 mM Tris-HCl pH 7.5, 50 mM NaCl, 1 mM DTT, 4% glycerol, room temperature, 30 min; GST-TFs on glutathione beads, 16-mer random dsDNA library, 0.1% formaldehyde crosslink after washing; high values mean tight binding
# [1] = biological target: T1, FLI1 (Homo sapiens, UniProt Q01543 1-452); conditions: protein: recombinant; tags: N-terminal GST; dsDNA, one strand shown
# T1 sequence: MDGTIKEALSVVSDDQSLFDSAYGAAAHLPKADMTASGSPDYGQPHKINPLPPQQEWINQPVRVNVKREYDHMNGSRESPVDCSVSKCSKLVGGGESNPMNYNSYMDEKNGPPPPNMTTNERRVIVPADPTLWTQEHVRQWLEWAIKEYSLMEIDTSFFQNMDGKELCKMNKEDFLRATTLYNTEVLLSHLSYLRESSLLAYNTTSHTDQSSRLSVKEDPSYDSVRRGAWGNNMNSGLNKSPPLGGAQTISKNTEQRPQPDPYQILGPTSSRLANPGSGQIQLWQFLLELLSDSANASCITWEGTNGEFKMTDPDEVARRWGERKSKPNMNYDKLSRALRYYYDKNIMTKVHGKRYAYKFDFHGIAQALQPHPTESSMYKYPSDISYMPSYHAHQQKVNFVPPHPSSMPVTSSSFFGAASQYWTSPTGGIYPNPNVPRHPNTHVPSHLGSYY
# Procedure, shortened: (§1)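 Binding signal is each hexamer's read frequency for a factor divided by its frequency in the tag-only sample. The factors were GST-fused human transcription factors from yeast, captured on glutathione beads, DNA-barcoded and pooled with that sample. Pools were incubated with 200 nmole of a random double-stranded 16-mer DNA library in Tris/NaCl/DTT/glycerol buffer at room temperature for 30 min, then washed, crosslinked with 0.1% formaldehyde, proximity-ligated with BsaI/T4 ligase (1 h, 37 °C), PCR-amplified and sequenced on an Illumina NextSeq500.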
# [2] = biological target: T2, ELK1 (Homo sapiens, UniProt P19419 1-428); conditions: protein: recombinant; tags: N-terminal GST; dsDNA, one strand shown
# T2 sequence: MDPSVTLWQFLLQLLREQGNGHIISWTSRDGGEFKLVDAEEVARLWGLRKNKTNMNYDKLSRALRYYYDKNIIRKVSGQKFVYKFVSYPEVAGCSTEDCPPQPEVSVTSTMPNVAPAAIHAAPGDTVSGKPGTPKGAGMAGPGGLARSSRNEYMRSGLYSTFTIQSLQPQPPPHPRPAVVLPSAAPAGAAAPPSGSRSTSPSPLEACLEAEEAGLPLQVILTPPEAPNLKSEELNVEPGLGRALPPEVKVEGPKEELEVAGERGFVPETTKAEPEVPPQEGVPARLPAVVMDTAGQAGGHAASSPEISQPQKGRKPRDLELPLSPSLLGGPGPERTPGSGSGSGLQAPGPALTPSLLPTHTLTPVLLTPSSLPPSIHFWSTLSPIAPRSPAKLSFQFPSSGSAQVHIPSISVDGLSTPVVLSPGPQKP
# Procedure, shortened: as §1
# [3] = biological target: T3, GABPA (Homo sapiens, UniProt Q06546 1-454); conditions: protein: recombinant; tags: N-terminal GST; dsDNA, one strand shown
# T3 sequence: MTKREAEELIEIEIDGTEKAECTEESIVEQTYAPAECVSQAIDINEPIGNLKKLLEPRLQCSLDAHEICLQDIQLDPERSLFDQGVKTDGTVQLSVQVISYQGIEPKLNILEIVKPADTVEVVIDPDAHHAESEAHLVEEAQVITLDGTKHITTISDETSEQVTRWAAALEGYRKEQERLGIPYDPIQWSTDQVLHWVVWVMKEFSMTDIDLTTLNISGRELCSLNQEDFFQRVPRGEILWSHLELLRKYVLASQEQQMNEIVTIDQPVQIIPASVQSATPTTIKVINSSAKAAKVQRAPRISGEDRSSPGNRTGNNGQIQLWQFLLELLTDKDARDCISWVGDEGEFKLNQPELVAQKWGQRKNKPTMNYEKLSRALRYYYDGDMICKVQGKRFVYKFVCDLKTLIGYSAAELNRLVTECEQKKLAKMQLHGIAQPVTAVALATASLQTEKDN
# Procedure, shortened: as §1
# [4] = biological target: T4, ERG (Homo sapiens, UniProt P11308 1-479); conditions: protein: recombinant; tags: N-terminal GST; dsDNA, one strand shown
# T4 sequence: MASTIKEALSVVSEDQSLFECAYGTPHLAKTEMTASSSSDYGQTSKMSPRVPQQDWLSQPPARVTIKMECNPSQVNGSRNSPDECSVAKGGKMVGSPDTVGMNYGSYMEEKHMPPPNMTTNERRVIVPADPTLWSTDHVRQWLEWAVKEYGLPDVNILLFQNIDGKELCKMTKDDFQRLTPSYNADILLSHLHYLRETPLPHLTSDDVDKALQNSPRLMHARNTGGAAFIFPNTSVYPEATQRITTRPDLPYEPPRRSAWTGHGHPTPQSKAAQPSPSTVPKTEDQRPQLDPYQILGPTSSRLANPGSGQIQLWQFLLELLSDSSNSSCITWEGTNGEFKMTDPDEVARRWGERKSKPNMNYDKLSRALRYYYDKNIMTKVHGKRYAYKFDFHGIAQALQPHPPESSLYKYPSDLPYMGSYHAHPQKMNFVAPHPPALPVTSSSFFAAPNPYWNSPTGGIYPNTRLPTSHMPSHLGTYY
# Procedure, shortened: as §1
# [5] = biological target: ELF1 (Homo sapiens, UniProt P32519 1-619); conditions: protein: recombinant; tags: N-terminal GST; dsDNA, one strand shown
# ELF1, sequence (P32519 whole entry): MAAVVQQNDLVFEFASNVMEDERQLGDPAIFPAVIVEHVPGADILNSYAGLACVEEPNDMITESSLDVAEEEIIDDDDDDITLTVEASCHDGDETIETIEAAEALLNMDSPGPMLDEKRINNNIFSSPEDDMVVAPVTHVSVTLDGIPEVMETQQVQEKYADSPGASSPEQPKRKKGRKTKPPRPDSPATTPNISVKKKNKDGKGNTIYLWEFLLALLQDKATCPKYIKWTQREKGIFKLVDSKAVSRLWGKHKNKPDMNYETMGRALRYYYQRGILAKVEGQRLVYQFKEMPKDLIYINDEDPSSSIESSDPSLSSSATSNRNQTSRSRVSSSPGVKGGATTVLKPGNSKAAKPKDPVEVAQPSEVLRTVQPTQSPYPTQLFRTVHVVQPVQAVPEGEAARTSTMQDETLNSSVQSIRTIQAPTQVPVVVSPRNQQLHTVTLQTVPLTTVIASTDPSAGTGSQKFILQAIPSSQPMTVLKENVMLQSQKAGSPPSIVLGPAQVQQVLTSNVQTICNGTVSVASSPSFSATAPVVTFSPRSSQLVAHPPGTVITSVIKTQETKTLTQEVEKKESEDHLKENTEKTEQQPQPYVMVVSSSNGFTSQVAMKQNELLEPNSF
# Procedure, shortened: as §1
# [6] = biological target: T5, EHF (Homo sapiens, UniProt Q9NZC4 1-300); conditions: protein: recombinant; tags: N-terminal GST; dsDNA, one strand shown
# T5 sequence: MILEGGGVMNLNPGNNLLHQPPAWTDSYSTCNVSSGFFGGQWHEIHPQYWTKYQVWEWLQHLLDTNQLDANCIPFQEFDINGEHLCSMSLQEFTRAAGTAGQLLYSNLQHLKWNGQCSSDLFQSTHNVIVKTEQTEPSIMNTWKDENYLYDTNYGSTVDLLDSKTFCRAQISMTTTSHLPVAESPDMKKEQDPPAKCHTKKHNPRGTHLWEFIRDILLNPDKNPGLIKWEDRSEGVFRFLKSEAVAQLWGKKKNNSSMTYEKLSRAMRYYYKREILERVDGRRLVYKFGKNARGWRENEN
# Procedure, shortened: as §1
# [7] = biological target: SPI1 (Homo sapiens, UniProt P17947 1-270); conditions: protein: recombinant; tags: N-terminal GST; dsDNA, one strand shown
# Procedure, shortened: as §1
# [8] = biological target: SPIB (Homo sapiens, UniProt Q01892 1-262); conditions: protein: recombinant; tags: N-terminal GST; dsDNA, one strand shown
# SPIB, sequence (Q01892 whole entry): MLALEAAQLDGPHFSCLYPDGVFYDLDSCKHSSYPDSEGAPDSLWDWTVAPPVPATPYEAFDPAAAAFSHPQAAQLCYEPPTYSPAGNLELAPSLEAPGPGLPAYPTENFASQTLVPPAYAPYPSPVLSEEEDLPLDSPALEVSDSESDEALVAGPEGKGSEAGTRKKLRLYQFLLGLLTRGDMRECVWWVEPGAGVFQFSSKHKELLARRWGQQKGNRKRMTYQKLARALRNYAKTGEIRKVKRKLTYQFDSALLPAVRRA
# Procedure, shortened: as §1
# [9] = biological target: T6, ELK3 (Homo sapiens, UniProt P41970 1-407); conditions: protein: recombinant; tags: N-terminal GST; dsDNA, one strand shown
# T6 sequence: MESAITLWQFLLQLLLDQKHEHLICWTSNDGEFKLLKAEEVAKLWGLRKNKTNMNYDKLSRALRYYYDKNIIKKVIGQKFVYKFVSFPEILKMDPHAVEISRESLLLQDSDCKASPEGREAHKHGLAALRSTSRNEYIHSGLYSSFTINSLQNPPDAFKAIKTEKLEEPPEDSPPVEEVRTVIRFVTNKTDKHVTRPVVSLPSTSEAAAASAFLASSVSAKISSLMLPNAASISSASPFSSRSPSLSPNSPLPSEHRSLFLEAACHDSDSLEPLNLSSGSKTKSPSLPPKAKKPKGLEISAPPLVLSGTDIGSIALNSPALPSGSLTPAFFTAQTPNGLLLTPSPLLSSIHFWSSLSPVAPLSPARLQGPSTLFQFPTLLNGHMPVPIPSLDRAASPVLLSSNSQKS
# Procedure, shortened: as §1
# [10] = biological target: T7, FEV (Homo sapiens, UniProt Q99581 1-238); conditions: protein: recombinant; tags: N-terminal GST; dsDNA, one strand shown
# T7 sequence: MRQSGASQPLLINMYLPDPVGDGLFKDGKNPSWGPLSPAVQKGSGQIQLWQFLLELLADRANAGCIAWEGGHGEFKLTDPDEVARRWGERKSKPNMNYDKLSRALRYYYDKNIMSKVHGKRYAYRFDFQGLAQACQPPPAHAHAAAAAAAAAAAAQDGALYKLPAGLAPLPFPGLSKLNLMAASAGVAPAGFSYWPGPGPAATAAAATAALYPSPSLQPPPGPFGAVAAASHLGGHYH
# Procedure, shortened: as §1
# [11] = biological target: ETV5 (Homo sapiens, UniProt P41161 1-510); conditions: protein: recombinant; tags: N-terminal GST; dsDNA, one strand shown
# ETV5, sequence (P41161 whole entry): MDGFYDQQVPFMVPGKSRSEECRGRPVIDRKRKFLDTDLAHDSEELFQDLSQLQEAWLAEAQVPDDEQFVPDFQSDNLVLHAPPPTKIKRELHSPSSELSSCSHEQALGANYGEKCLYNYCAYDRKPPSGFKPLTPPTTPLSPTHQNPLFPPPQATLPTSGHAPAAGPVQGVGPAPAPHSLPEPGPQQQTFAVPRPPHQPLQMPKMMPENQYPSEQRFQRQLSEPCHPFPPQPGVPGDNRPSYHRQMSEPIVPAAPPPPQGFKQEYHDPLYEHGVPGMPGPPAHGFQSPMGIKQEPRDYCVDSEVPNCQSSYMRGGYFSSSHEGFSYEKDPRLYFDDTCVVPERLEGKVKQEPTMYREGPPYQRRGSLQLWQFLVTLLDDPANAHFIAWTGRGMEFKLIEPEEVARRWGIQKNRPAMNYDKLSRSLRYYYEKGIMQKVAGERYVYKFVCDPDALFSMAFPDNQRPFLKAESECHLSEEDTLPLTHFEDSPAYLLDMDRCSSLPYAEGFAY
# Procedure, shortened: as §1
# [12] = biological target: HSF1 (Homo sapiens, UniProt Q00613 1-529); conditions: protein: recombinant; tags: N-terminal GST; chain copies: 3; dsDNA, one strand shown
# HSF1, sequence (Q00613 whole entry): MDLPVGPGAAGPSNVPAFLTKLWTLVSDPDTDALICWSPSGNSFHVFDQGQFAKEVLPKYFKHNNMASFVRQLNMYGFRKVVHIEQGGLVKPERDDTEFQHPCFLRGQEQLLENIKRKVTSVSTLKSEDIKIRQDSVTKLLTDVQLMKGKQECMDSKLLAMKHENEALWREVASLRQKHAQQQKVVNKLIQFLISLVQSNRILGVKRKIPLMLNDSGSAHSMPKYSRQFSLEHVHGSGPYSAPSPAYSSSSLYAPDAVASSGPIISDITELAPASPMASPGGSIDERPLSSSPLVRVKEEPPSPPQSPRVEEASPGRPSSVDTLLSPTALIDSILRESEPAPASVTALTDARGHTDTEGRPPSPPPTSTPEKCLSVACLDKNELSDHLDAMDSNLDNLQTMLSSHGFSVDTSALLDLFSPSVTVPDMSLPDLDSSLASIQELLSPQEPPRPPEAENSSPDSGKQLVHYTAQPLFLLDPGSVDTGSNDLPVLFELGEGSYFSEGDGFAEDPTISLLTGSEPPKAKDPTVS
# Procedure, shortened: as §1
# [13] = biological target: T8, SPIC (Homo sapiens, UniProt Q8N5J4 1-248); conditions: protein: recombinant; tags: N-terminal GST; dsDNA, one strand shown
# T8 sequence: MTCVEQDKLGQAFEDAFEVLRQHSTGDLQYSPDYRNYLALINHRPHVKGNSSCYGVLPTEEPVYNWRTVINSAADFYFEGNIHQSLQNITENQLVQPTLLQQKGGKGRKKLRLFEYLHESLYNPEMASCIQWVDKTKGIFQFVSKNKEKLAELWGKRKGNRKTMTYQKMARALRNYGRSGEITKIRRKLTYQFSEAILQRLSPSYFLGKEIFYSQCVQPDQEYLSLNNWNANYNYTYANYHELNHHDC
# Procedure, shortened: as §1
# [14] = biological target: ELF4 (Homo sapiens, UniProt Q99607 1-663); conditions: protein: recombinant; tags: N-terminal GST; dsDNA, one strand shown
# ELF4, sequence (Q99607 whole entry): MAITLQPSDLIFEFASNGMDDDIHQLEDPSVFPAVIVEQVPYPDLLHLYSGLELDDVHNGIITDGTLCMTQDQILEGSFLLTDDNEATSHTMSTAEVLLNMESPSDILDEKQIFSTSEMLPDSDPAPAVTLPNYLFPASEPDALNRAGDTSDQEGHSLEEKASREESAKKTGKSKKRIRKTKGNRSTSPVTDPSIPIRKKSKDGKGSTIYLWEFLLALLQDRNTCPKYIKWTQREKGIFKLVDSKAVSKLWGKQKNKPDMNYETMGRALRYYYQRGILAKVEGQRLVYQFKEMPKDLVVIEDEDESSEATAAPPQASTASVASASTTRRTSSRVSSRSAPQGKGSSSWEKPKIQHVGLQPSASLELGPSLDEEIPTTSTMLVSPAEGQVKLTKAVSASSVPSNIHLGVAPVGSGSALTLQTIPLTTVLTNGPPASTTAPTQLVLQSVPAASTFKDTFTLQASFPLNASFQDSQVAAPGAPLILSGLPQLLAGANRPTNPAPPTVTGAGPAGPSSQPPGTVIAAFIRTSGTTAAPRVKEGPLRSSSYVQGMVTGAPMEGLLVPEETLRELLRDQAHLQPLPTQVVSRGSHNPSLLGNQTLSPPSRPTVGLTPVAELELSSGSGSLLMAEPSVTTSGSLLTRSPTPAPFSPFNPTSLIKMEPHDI
# Procedure, shortened: as §1
# [15] = biological target: T9, ELK4 (Homo sapiens, UniProt P28324-2 1-405); conditions: protein: recombinant; tags: N-terminal GST; dsDNA, one strand shown
# T9 sequence: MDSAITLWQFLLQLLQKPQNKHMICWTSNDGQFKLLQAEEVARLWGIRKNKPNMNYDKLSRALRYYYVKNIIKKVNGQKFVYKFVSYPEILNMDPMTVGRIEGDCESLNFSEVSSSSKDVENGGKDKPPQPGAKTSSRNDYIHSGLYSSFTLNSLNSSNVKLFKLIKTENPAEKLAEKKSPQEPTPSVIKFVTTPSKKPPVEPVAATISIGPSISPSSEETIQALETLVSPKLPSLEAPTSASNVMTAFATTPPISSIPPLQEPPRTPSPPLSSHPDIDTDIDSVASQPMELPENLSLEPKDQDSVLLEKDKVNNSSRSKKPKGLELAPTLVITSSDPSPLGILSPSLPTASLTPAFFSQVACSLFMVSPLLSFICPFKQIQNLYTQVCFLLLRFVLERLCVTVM
# Procedure, shortened: as §1
# [16] = biological target: T10, ETV2 (Homo sapiens, UniProt O00321 1-342); conditions: protein: recombinant; tags: N-terminal GST; dsDNA, one strand shown
# T10 sequence: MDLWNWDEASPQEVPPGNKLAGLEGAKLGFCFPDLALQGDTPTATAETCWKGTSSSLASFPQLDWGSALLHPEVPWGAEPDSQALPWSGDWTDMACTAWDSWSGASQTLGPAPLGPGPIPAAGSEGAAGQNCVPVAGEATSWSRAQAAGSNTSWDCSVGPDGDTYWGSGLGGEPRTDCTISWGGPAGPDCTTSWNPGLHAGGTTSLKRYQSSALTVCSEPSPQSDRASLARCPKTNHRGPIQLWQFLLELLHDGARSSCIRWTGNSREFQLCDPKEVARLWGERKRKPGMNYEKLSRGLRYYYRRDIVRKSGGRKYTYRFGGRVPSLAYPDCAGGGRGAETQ
# Procedure, shortened: as §1
# [17] = biological target: T11, ELF3 (Homo sapiens, UniProt P78545 1-371); conditions: protein: recombinant; tags: N-terminal GST; dsDNA, one strand shown
# T11 sequence: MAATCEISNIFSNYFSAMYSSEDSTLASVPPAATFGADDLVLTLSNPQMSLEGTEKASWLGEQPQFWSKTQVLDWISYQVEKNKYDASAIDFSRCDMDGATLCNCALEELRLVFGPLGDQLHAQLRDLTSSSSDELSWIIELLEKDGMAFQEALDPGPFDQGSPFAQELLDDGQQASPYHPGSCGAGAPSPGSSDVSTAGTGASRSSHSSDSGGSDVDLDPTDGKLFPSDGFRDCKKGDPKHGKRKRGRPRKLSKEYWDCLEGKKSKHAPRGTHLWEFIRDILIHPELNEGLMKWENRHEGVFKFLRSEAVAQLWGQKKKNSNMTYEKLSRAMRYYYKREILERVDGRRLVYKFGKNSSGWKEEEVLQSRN
# Procedure, shortened: as §1
# [18] = biological target: CRX (Homo sapiens, UniProt O43186 1-299); conditions: protein: recombinant; tags: N-terminal GST; dsDNA, one strand shown
# CRX, sequence (O43186 whole entry): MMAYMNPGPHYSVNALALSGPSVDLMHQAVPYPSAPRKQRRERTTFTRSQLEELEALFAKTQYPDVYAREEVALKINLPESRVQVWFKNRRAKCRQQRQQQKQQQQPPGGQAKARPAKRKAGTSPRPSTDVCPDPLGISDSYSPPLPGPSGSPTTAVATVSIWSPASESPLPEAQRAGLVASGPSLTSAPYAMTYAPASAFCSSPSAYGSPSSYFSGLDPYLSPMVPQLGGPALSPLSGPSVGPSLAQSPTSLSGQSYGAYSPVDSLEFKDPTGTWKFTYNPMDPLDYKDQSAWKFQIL
# Procedure, shortened: as §1
# [19] = biological target: ETV1 (Homo sapiens, UniProt P50549 1-477); conditions: protein: recombinant; tags: N-terminal GST; dsDNA, one strand shown
# ETV1, sequence (P50549 whole entry): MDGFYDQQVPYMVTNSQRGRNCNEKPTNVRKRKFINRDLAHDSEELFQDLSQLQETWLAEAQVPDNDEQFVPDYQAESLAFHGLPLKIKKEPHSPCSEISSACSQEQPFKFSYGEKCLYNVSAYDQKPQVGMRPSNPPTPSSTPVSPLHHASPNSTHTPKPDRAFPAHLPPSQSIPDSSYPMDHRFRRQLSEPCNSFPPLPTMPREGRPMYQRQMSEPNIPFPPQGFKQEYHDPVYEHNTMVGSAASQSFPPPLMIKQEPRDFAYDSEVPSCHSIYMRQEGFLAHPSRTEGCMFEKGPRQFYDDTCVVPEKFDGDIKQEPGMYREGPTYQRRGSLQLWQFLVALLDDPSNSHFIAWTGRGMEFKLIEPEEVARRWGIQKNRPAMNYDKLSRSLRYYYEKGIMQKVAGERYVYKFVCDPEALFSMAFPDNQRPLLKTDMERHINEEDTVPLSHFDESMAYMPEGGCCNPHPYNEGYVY
# Procedure, shortened: as §1
sequence,measurement,setting,value
TTTCTT,binding signal,[1],"1.42 fold enrichment (6-mer frequency, TF over GST control)"
same,binding signal,[2],"1.3 fold enrichment (6-mer frequency, TF over GST control)"
same,binding signal,[3],"1.42 fold enrichment (6-mer frequency, TF over GST control)"
same,binding signal,[4],"1.37 fold enrichment (6-mer frequency, TF over GST control)"
same,binding signal,[5],"1.38 fold enrichment (6-mer frequency, TF over GST control)"
same,binding signal,[6],"1.29 fold enrichment (6-mer frequency, TF over GST control)"
same,binding signal,[7],"1.37 fold enrichment (6-mer frequency, TF over GST control)"
same,binding signal,[8],"1.24 fold enrichment (6-mer frequency, TF over GST control)"
same,binding signal,[9],"1.31 fold enrichment (6-mer frequency, TF over GST control)"
same,binding signal,[10],"1.23 fold enrichment (6-mer frequency, TF over GST control)"
same,binding signal,[11],"1.22 fold enrichment (6-mer frequency, TF over GST control)"
same,binding signal,[12],"1.7 fold enrichment (6-mer frequency, TF over GST control)"
same,binding signal,[13],"1.24 fold enrichment (6-mer frequency, TF over GST control)"
same,binding signal,[14],"1.33 fold enrichment (6-mer frequency, TF over GST control)"
same,binding signal,[15],"1.17 fold enrichment (6-mer frequency, TF over GST control)"
same,binding signal,[16],"1.24 fold enrichment (6-mer frequency, TF over GST control)"
same,binding signal,[17],"1.3 fold enrichment (6-mer frequency, TF over GST control)"
same,binding signal,[18],"1.46 fold enrichment (6-mer frequency, TF over GST control)"
same,binding signal,[19],"1.38 fold enrichment (6-mer frequency, TF over GST control)"
